Screening data deposited in PubChem by National Center for Advancing Translational Sciences (NCATS).
Sampled rows, rich in hits. Any-hit rate of the full collection: about 2.5%.
Cruzain inh Det: qHTS Assay for Promiscuous and Specific Inhibitors of Cruzain (with detergent); Cruzipain (Trypanosoma cruzi), P25779; actives 0.43% (n = 200,000); purified cruzain, Z-FR-AMC fluorescence, 0.01% Triton; Potency, µM, without a hit: max response, negative = inhibition, usual class: inhibitors; AID 1478, 2009;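 also: plate controls were neutral wells for no effect and buffer without enzyme for full effect; nearly all actives have a fitted effect of over 40% in size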
Target sequence (P25779 123-467 limits assumed): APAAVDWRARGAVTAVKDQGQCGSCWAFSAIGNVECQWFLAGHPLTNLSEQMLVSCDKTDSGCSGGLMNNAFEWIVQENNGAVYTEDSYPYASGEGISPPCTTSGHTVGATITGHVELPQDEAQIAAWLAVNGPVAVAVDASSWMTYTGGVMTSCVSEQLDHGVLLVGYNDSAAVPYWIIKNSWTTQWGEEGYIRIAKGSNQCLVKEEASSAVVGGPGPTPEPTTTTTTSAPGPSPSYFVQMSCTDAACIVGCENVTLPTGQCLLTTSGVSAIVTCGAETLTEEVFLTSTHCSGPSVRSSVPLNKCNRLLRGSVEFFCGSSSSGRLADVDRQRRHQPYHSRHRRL
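Read-out: AMC fluorescence (360 nm excitation, 450 nm emission), four reads over 2 min, first-to-third difference used. Conditions: cruzain 1.5 nM, Z-FR-AMC 2 uM, pH 5.5 acetate, 5 mM DTT, 0.01% Triton X-100.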
Cruzain inh noDet: qHTS Assay for Promiscuous and Specific Inhibitors of Cruzain (without detergent); Cruzipain (Trypanosoma cruzi), P25779; purified cruzain, Z-FR-AMC fluorescence, no detergent; Potency, µM, for the others: max response, negative = inhibition, usual class: inhibitors; actives 2.3% (n = 200,000); AID 1476, 2009;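 also: plate controls were enzyme without inhibitor for no effect and buffer without enzyme for full effect; nearly all actives have a fitted effect of over 40% in size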
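Detergent-free condition (0.00005% Triton X-100) in acetate buffer pH 5.5 with DTT. 1.5 nM enzyme and compound were pre-mixed 15 min, then 2 uM Z-FR-AMC substrate added; reaction progress from fluorescence change between first and third reads (60 s).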
* = called active by the depositor; ? = inconclusive. Calls follow the shape of the dose curve; as a rule, active = well fitted curve in the direction sought with a large enough effect; inconclusive = small, poorly fitted or top-dose-only effect, or another doubt; inactive = no such curve, though single readings can be large; an effect the other way counts as inactive or inconclusive. Potency is read from the fitted curve at half-maximal effect.

SMILES | Cruzain inh Det | Cruzain inh noDet
Clc1ccc(OCCSCc2nc3ccccc3[nH]2)cc1 | ? | 25µM*
O=C(CN1C(=O)CCSc2ccc(S(=O)(=O)N3CCCC3)cc21)Nc1cccc(F)c1 | -2% | -9%
Cc1ccccc1OCC(=O)NC(=S)Nc1ccc2c3c(cccc13)CC2 | -1% | 7.9µM*
Nc1[nH]nc2c1NN(c1ccc(Cl)cc1Cl)N2 | -17% | 20µM*
COc1ccc(O)c(/C=N/NC(=O)c2ccc(CSc3nc(C)cc(C)n3)cc2)c1 | -4% | 7%
CC(C)(C)c1ccc(C(=O)NC(=S)Nc2sc3c(c2C#N)CCC3)cc1 | -4% | 10µM*
O=C(CSc1ccccc1)N1CCc2c([nH]c3ccccc23)C1c1ccc(Cl)cc1 (stereo unspecified) | 2% | 13µM*
COc1ccc(/C=C/C(=O)C(C(N)=O)=C2SCCS2)cc1 | -6% | 7%
COc1ccc(C2=CC(c3ccc(OC)c(OC)c3)NC(=S)N2)cc1 (stereo unspecified) | 4% | -2%
COc1ccc(/C=C2\CCCC3C2=NN(C(=O)CSc2ncn[nH]2)C3c2ccc(OC)cc2)cc1 (stereo unspecified) | -5% | ?
CCc1cccc(-n2nnc(S(=O)(=O)c3ccc(OC)cc3)c2C)c1 | -3% | 9%
COc1ccc(/C=C/C(=O)NC(=S)Nc2cc3oc4ccccc4c3cc2OC)cc1 | 1% | 2.5µM*
N#C/C(=C\c1ccc(-c2ccc(F)cc2F)o1)c1nc2ccccc2[nH]1 | -5% | 13µM*
COc1ccccc1/C=C/c1nc(C#N)c(N(C)C)o1 | 14µM* | ?
CC(=O)c1ccc(NC(=O)c2cc(C3CC3)nc3c2c(C)nn3-c2ccc(C)cc2)cc1 | -1% | -6%
COc1cc(/C=N/NC(=S)Nc2cccc(S(=O)(=O)N(C)C)c2)ccc1O | -18% | -8%
CN1C(=O)c2ccccc2Sc2ccc(NC(=O)COc3ccc(Cl)cc3)cc21 | -3% | ?
Cc1ccccc1OCC(=O)Nc1ccc(S(=O)(=O)Nc2ncccn2)cc1 | -3% | -4%
Cc1nc2c(ccc3nc(NC(=O)c4ccc5c(c4)OCCO5)sc32)s1 | 14µM* | 2%
Cc1ccccc1OCc1nnc(SCC(=O)Nc2ccc3c(c2)OCO3)n1C | -3% | 5%
O=C(NCCc1ccc(Cl)cc1)C1COc2ccccc2C1 (stereo unspecified) | -2% | 10%
CCC(=O)N1CCc2cc(S(=O)(=O)N3CCN(c4ccccc4F)CC3)ccc21 | -2% | -1%
Cc1ccc2c(c1)sc1nc(=O)n(-c3ccc(Cl)cc3)c(=O)n12 | -2% | 8%
Nc1nonc1C(=O)N/N=C/c1ccc(-c2cccc([N+](=O)[O-])c2)o1 | -11% | -16%
O=C1/C(=C/c2cccs2)SC(=S)N1c1ccccc1 | -1% | ?
SMILES | Cruzain inh Det | Cruzain inh noDet
O=C(CSc1nc2ccc(NC(=O)CSc3nnnn3Cc3ccccc3)cc2s1)Nc1ccccc1 | -1% | 10µM*
CCOC(=O)C1=C(c2ccccc2)NC(=S)NC1c1cc([N+](=O)[O-])ccc1OC (stereo unspecified) | 0% | 25µM*
Cc1cccc(O)c1 | 0% | -5%
CCOC(=O)C(NC(=O)N1CCCCC1)(c1ccccc1)C(F)(F)F (stereo unspecified) | -4% | 4%
O=c1oc2cc(OCc3ccc([N+](=O)[O-])cc3)ccc2c2c1CCCC2 | 1% | 13µM*
C=CCOc1c(Br)cc(/C=N/NC(N)=O)cc1OC | -3% | 7%
CCc1ccc(-n2c(=O)c3c4c(sc3n(Cc3ccccc3C#N)c2=O)CCCC4)cc1 | -19% | 24%
O=C(CSc1ccccc1)Nc1nc2ccccc2[nH]1 | -7% | -3%
CCn1c(-c2nonc2NC(=O)c2ccccc2)nc2ccccc21 | -3% | 4%
O=S(=O)(Nc1nc(-c2sccc2Cl)cs1)c1cc(Cl)ccc1Cl | 20µM* | ?
O=c1c2[nH]c3ccc(F)cc3c2ncn1CCCN1CCOCC1 | 1% | -2%
CC1=C(c2ccc(C)cc2)S(=O)(=O)N(Cc2ccc(C(=O)NCc3ccccc3)cc2)C1=O | -5% | ?
Cc1cc(Oc2ccc(-c3nnc(-c4ccccc4)o3)cc2[N+](=O)[O-])ccc1Cl | 0% | 13µM*
Cc1ccc(S(=O)Cc2ccc(C(=O)NC3CCCCCC3)o2)cc1 (stereo unspecified) | 5% | 4%
CCSc1nc2c([nH]c3ccccc32)c(=O)n1-c1ccc(OC)cc1 | 0% | 14%
CN(C)c1ncc2nc(-c3cccs3)c(=O)n(-c3ccccc3)c2n1 | 0% | -4%
Cc1ccccc1C(=O)N(Cc1ccc(N(C)C)cc1)Cc1ccco1 | -8% | -23%
COc1ccc(COc2cc(-c3cccc(OC)c3)nc3ccc(NC(=O)c4ccc(Cl)cc4)cc23)cc1 | 1% | 2.8µM*
Cc1cc(OC(C)C(=O)N(Cc2ccco2)Cc2ccco2)cc(C)c1Cl (stereo unspecified) | -8% | 13%
Cc1cc(N=Cc2c(O)n(-c3cccc(Cl)c3)c(=O)c3ccccc23)no1 | -4% | -4%
Cc1ccc(-c2nnn(CC(=O)N(c3cccc(F)c3)C(C(=O)NC3CCCC3)c3ccco3)n2)o1 (stereo unspecified) | 2% | 6.3µM*
Cc1cc(-c2nc3ncccc3o2)ccc1N | 28µM* | ?
CCOC(=O)C1=C(c2ccccc2)N=c2s/c(=C\c3ccco3)c(=O)n2C1c1cccs1 (stereo unspecified) | -1% | ?
O=C(COc1ccccc1-c1nc(-c2ccccc2)no1)Nc1ccc([N+](=O)[O-])cc1 | -5% | -9%
CC(C)CC(=O)NC1CC(=O)N(c2ccc3c(c2)OCCO3)C1 (stereo unspecified) | -2% | 1%
SMILES | Cruzain inh Det | Cruzain inh noDet
Cn1c(=O)cnc2cnc(Nc3ccccc3)nc21 | -6% | 25µM*
CC(C)(C)c1ccc(C(=O)Nc2nonc2-c2nc3ccccc3[nH]2)cc1 | 0% | 3.2µM*
COc1ccc(NC(=O)c2oc3ccccc3c2NC(=O)C23CC4CC(CC(C4)C2)C3)cc1 | -4% | 0%
COc1ccccc1NC(=O)CCN1CCCCC1 | 0% | 3%
O=C(CSc1nc2c([nH]c3ccccc32)c(=O)n1-c1ccccc1F)Nc1ccccc1C(F)(F)F | -5% | ?
Fc1ccccc1COc1ccc(/C=N/NC(=S)NCc2ccccc2)cc1 | -1% | 6.3µM*
O=c1[nH]cnc2scc(-c3cccs3)c12 | -2% | 4%
COc1ccccc1CNC(=O)CCCCn1c(=O)c2ccccc2n(Cc2ccccc2F)c1=O | -3% | -6%
Cc1ccc2c(c1)cc1c(=O)n(CC(=O)NCc3ccco3)nc(C)n12 | -1% | -9%
Cc1cccc(OCC(=O)Nc2ccc(N3CCN(S(C)(=O)=O)CC3)cc2)c1C | 8% | 13µM*
COc1ccccc1C(=O)NCC(c1ccc(N(C)C)cc1)N1CCc2ccccc21 (stereo unspecified) | -11% | ?
COc1ccc(C2C=C(c3ccccc3)Nc3nc(NC(=O)/C=C/c4ccccc4OC)nn32)cc1 (stereo unspecified) | -9% | 11%
CC(C)(C)CC(C)(C)c1ccc(OCC(=O)Nc2ccc(S(=O)(=O)Nc3ncccn3)cc2)cc1 | 1% | -9%
O=C(Oc1ccc2c(=O)c(Oc3ccc4ccccc4c3)coc2c1)c1cncc(Br)c1 | 5% | 3.2µM*
O=C(c1cc(C(=O)NCc2ccccc2)c(=O)n(Cc2ccccc2)c1)c1cc(Br)ccc1O | 9% | 4µM*
